Assay results reported in the supplement of paper PMC12045047.
Where a name gives a salt, the structure may show the parent alone. Unmarked numbers belong to inactive results.

Tested on: primary human airway basal cells (HBEC, luciferase-transduced)
Experiment: proliferation (luciferase bioluminescence) Z score relative to plate mean; higher = more proliferation / more cells, active = 1.96 or more
Conditions: donor: 1, library: ENZO Libraries, 4 days
Protocol: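 Primary human bronchial epithelial (airway basal) cells from two donors, lentivirally transduced with pHIV-Luc-ZsGreen, were seeded at 2000 cells/well in 384-well plates in FAD medium with ENZO or Prestwick library compounds and cultured for 4 days. Luciferin was then added and bioluminescence was read as a measure of cell number. Relative light units were converted to Z scores against the plate, and the mean of triplicate wells is reported.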

Compound: N#CC(=C(/N)Sc1ccccc1N)/C(C#N)=C(/N)Sc1ccccc1N
- proliferation (0.5 µM): -1.3
- proliferation (5 µM): -1.33

Compound: NC(N)=NCCC[C@H](NC(=O)[C@@H]1CCCN1C(=O)[C@H](N)Cc1ccccc1)C(=O)CCl
- proliferation (0.5 µM): 0.533
- proliferation (5 µM): -0.142

Compound: CC(=O)Nc1ccc(C(=O)Nc2ccccc2N)cc1
- proliferation (0.5 µM): 0.183
- proliferation (5 µM): -0.038

Compound: C=CC(=O)c1ccc2ccccc2c1
- proliferation (0.5 µM): 0.129
- proliferation (5 µM): -0.357

Compound: CC(C)C(=O)SCCCCCCC(=O)Nc1nc(-c2ccccc2)cs1
- proliferation (0.5 µM): 0.111
- proliferation (5 µM): 0.205

Compound: O=Nc1ccc(O)c2ncccc12
- proliferation (0.5 µM): -0.683
- proliferation (5 µM): -1.09

Compound: COC(=O)C[C@H](NC(=O)[C@H](C)NC(=O)[C@@H](NC(=O)OCc1ccccc1)C(C)C)C(=O)CF
- proliferation (0.5 µM): -0.208
- proliferation (5 µM): -0.0506

Compound: COc1cc2ncc(-c3ccccc3)nc2cc1OC
- proliferation (0.5 µM): 2.2 (active)
- proliferation (5 µM): 2.78 (active)

Compound: O=C(c1ccc(Cl)cc1Cl)n1nnc2ccccc21
- proliferation (0.5 µM): -0.0821
- proliferation (5 µM): 0.316

Compound: CO[C@@H]1[C@H](OC(=O)/C=C/C=C/C=C/C=C/C(=O)O)CC[C@]2(CO2)[C@H]1[C@@]1(C)O[C@@H]1CC=C(C)C [Fumagillin]
- proliferation (0.5 µM): -1.58
- proliferation (5 µM): -0.343

Compound: CC(C)c1cnc(NC(=O)Cc2ccccc2)s1
- proliferation (0.5 µM): 0.304
- proliferation (5 µM): 0.142

Compound: O=C1Nc2ccc([N+](=O)[O-])cc2C1=O [5-Nitroisatin]
- proliferation (0.5 µM): 0.112
- proliferation (5 µM): -0.27

Compound: Nc1c(O)cc(O)cc1C=Cc1ccc(O)cc1 [Aminoresveratrol sulfate]
- proliferation (0.5 µM): 0.00314
- proliferation (5 µM): 1.56

Compound: N[C@H](C(=O)O)[C@@H]1CC(Cl)=NO1 [Acivicin]
- proliferation (0.5 µM): -0.75
- proliferation (5 µM): -1.56

Compound: Oc1ccc(/C=C/c2cc(O)cc(O)c2)cc1 [Resveratrol]
- proliferation (0.5 µM): 1.08
- proliferation (5 µM): 3.39 (active)

Compound: O=C(O)CCCc1ccccc1
- proliferation (0.5 µM): -0.468
- proliferation (5 µM): -0.326

Compound: CCCC[C@@H](C=O)NC(=O)OC(C)(C)C
- proliferation (0.5 µM): 0.474
- proliferation (5 µM): -0.0416

Compound: CC(C)C[C@H](NC(=O)[C@@H](O)[C@H](N)Cc1ccccc1)C(=O)O
- proliferation (0.5 µM): -0.66
- proliferation (5 µM): -0.519

Compound: CC1CNc2c(cccc2S(=O)(=O)N[C@@H](CCCNC(=N)N)C(=O)N2CC[C@@H](C)C[C@@H]2C(=O)O)C1 (stereo not given in full) [Argatroban]
- proliferation (0.5 µM): 0.0616
- proliferation (5 µM): -0.0211

Compound: O=C1Nc2ccccc2/C1=C1/Nc2ccccc2C1=O [Indirubin]
- proliferation (0.5 µM): -0.759
- proliferation (5 µM): -1.2

Compound: CCN1C(=O)C=CC1=O [N-Ethylmaleimide]
- proliferation (0.5 µM): 0.0934
- proliferation (5 µM): -0.247

Compound: CO[C@H]1C[C@@H]2CC[C@@H](C)[C@@](O)(O2)C(=O)C(=O)N2CCCC[C@H]2C(=O)O[C@H]([C@H](C)C[C@@H]2CC[C@@H](O)[C@H](OC)C2)CC(=O)[C@H](C)/C=C(\C)[C@@H](O)[C@@H](OC)C(=O)[C@H](C)C[C@H](C)/C=C/C=C/C=C/1C [Rapamycin]
- proliferation (0.5 µM): -3.38
- proliferation (5 µM): -1.63

Compound: COCc1cc(O)c(O)c(O)c1-c1c(COC)cc(O)c(O)c1O
- proliferation (0.5 µM): -0.578
- proliferation (5 µM): -0.416

Compound: O=C1Cc2c([nH]c3ccc(Br)cc23)-c2ccccc2N1 [Kenpaullone]
- proliferation (0.5 µM): 3.89 (active)
- proliferation (5 µM): -0.683

Compound: CC(C)(C)c1cc(C=C(C#N)C(N)=S)cc(C(C)(C)C)c1O
- proliferation (0.5 µM): -0.666
- proliferation (5 µM): -0.702

Compound: CC(NC(=O)C(Cc1ccccc1)NC(=O)OCc1ccccc1)C(=O)CF (stereo not given)
- proliferation (0.5 µM): -0.176
- proliferation (5 µM): -0.114

Compound: CC(C)c1cc(/C=C(\C#N)C(=O)NCCCc2ccccc2)cc(C(C)C)c1O
- proliferation (0.5 µM): -0.208
- proliferation (5 µM): -0.405

Compound: CC(NC(=O)c1ccccc1/N=C/c1c(O)ccc2ccccc12)c1ccccc1 (stereo not given) [Sirtinol]
- proliferation (0.5 µM): -0.129
- proliferation (5 µM): -0.361

Compound: Nc1nc2ncnc-2c[nH]1 [2-Aminopurine]
- proliferation (0.5 µM): -0.301
- proliferation (5 µM): -0.296

Compound: Nc1ncn([C@H]2C[C@H](O)[C@@H](CO)O2)c(=O)n1 [5-Aza-2'-deoxycytidine]
- proliferation (0.5 µM): -0.383
- proliferation (5 µM): -0.302

Compound: Oc1c2ccccc2c2c3c(cccc13)N=N2
- proliferation (0.5 µM): 0.134
- proliferation (5 µM): -0.168

Compound: Oc1cc(O)cc(/C=C/c2ccc(O)c(O)c2)c1 [Piceatannol]
- proliferation (0.5 µM): -0.115
- proliferation (5 µM): 1.52

Compound: NC(=O)c1cccnc1 [Nicotinamide]
- proliferation (0.5 µM): 0.0934
- proliferation (5 µM): 0.119

Compound: N#CC(=Cc1ccc2[nH]ccc2c1)C(N)=C(C#N)C#N
- proliferation (0.5 µM): 0.0615
- proliferation (5 µM): -0.386

Compound: NC(=O)c1ccncc1 [Isonicotinamide]
- proliferation (0.5 µM): 0.125
- proliferation (5 µM): -0.0123

Compound: CNC(=O)[C@H](Cc1c[nH]c2ccccc12)NC(=O)[C@@H](CC(=O)NO)CC(C)C
- proliferation (0.5 µM): -0.298
- proliferation (5 µM): -0.522

Compound: N#C/C(=C\c1ccc(O)c(O)c1)C(=O)Nc1ccccc1
- proliferation (0.5 µM): 0.183
- proliferation (5 µM): 0.06

Compound: CCCC(CCC)C(=O)NO [Valproic acid hydroxamate]
- proliferation (0.5 µM): -0.292
- proliferation (5 µM): -0.132

Compound: CSCCC(C=O)NC(=O)C(CC(C)C)NC(=O)[C@H](CC(C)C)NC(C)=O (stereo not given in full) [Calpain Inhibitor II (ALLM)]
- proliferation (0.5 µM): 0.241
- proliferation (5 µM): -0.104

Compound: O=Nc1c(-c2c(O)[nH]c3ccccc23)[nH]c2ccccc12 [Indirubin-3'-monooxime]
- proliferation (0.5 µM): -0.0926
- proliferation (5 µM): 2.48 (active)

Compound: O=C1Nc2ccc(I)cc2/C1=C/c1cc(Br)c(O)c(Br)c1
- proliferation (0.5 µM): -0.115
- proliferation (5 µM): -0.66

Compound: Cn1cnc2c(NCc3ccccc3)nc(NCCO)nc21 [Olomoucine]
- proliferation (0.5 µM): 0.166
- proliferation (5 µM): -0.244

Compound: Cc1cc2ncc(-c3ccccc3)nc2cc1C
- proliferation (0.5 µM): 5.22 (active)
- proliferation (5 µM): 2.1 (active)

Compound: O=C(O)c1ccnc(C(=O)O)c1 [24-Pyridinedicarboxylic Acid]
- proliferation (0.5 µM): 0.171
- proliferation (5 µM): -0.194

Compound: C=C(C)[C@@H](CC=C(C)C)C[C@@]12C[C@@H](CC=C(C)C)C(C)(C)[C@@](CC=C(C)C)(C(=O)C(C(=O)c3ccc(O)c(O)c3)=C1O)C2=O [Garcinol]
- proliferation (0.5 µM): -0.468
- proliferation (5 µM): -0.215
